Source: PubChem BioAssay AID1159580 (chemical genetic matrix, 2015)
Screen size: about 5,500 compounds; about 2,000 (36%) were called active. Another 18% or so got no clear call; they are omitted. Rule as the data show it: active = normalized growth mostly below about 0.91 (no sharp cut-off); inconclusive = no clear call, values can overlap the other calls; inactive = mostly above about 0.92. The list shows a part of the results.

Assay: chemical genetic growth profiling, strain panel (AID 1159580);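 also: tested at 20 µM; growth read once vehicle control cultures reached saturation at 30 °C; 1 = growth at the plate median or of vehicle wells; lower values mean less growth of the strain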
Settings: S. cerevisiae deletion strains, growth OD

Measured: normalized growth

CC1CCN=C(N)S1 (centres undefined)
inactive: locus YAL013W, strain DEP1, hits give low values 0.997 | locus YAL040C, strain CLN3, hits give low values 0.98 | locus YER002W, strain NOP16, hits give low values 1 | locus YNL153C, strain GIM3, hits give low values 0.947 | locus YNL175C, strain NOP13, hits give low values 0.991 | locus YNL197C, strain WHI3, hits give low values 0.99 | locus YNL224C, strain SQS1, hits give low values 1.02 | locus YOR083W, strain WHI5 (second series), hits give low values 0.962 | locus YPL241C, strain CIN2, hits give low values 0.978
